Assay outcomes (PubChem)
A selection: hits, their analogues and other compounds. The true share with any hit is near 1.2%.
ASM inhibitor = Inhibitors of Secretory Acid Sphingomyelinase (S-ASM): qHTS; Sphingomyelin phosphodiesterase (Homo sapiens), P17405; placental ASM, HMU-PC fluorogenic substrate, 60 min; Potency, µM (highest dose often 57.5 µM), for inactives: at the highest dose activity change, negative = inhibition, actives largely listed as inhibitors; actives 0.006% (n = 340,000); AID 504937, 2011; note: potency is the fitted concentration of half-maximal effect
Target sequence (P17405 47-631 limits assumed): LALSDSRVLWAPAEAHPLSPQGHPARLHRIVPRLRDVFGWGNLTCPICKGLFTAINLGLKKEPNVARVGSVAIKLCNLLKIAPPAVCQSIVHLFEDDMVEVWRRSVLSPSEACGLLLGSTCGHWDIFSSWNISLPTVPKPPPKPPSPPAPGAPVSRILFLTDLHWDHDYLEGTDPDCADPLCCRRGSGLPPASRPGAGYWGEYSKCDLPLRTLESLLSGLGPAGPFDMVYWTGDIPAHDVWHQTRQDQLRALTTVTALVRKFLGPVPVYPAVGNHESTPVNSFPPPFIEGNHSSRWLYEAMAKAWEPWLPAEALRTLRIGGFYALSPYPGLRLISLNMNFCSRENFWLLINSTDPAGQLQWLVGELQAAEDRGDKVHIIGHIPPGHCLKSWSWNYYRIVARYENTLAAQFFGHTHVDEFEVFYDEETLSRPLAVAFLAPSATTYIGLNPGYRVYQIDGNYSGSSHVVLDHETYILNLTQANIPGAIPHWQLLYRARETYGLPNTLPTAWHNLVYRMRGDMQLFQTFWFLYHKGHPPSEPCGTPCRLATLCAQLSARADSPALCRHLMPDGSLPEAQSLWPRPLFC
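Human placenta-derived ASM enzyme was preincubated with compound for 10 minutes at room temperature, then given fluorogenic substrate HMU-PC0 (9 uM final) for 60 minutes at 37 °C; a pH 10 stop preceded fluorescence reading at Ex 386/Em 447 nm.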
KCNH2 3.1 inh = qHTS for Inhibitors of KCHN2 3.1: Mutant qHTS; actives 0.95% (n = 340,000); activity change, % (tested at about 1.8 µM); U2OS KCNH2 3.1, thallium flux FluxOr; hits give low values;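 active = maximum activity change below -70%; inconclusive = maximum activity change from -70% to -50%; inactive = maximum activity change above -50%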;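 note: thallium influx rate constant from kinetic fluorescence after stimulation buffer; % is set by controls: 0 for no effect and ±100 for the full control effect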
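Virally transduced U2OS (3.1 isoform, 4 h infection in dark at RT) → overnight 37 C → FluxOr + Red40 in HBSS/HEPES, 45 min → stimulation buffer, 2 min kinetic read → rate constant vs DMSO controls.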
KCNH2 WT inh = qHTS for Inhibitors of KCHN2 3.1: Wildtype qHTS; AID 720551, 2013; U2OS, BacMam KCNH2, thallium flux FluxOr; hits give low values; activity change, % at 1.84 µM; actives 0.37% (n = 340,000);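 active = maximum activity change below -70%; inconclusive = maximum activity change between -70% and -50%; inactive = maximum activity change above -50%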; note: % is set by controls: 0 for no effect and ±100 for the full control effect
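U2OS cells were transduced with wild-type KCNH2 virus (2.03 x 10^8 / mL) for 4 h at room temperature, then cultured overnight at 37 C. Thallium flux was read with FluxOr dye. Rate constants were normalized to DMSO controls.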
Apoferritin bind = qHTS Assay for Identification of Novel General Anesthetics. actives 0.074% (n = 350,000). apoferritin/1-aminoanthracene competitive binding, fluorescence. AID 485281, 2010. Potency, µM (highest dose often 77.5 µM), for inactives: top-dose activity change, negative = displacement, most hits filed as inhibitors; note: potency is the fitted concentration of half-maximal effect; % is set by controls: 0 for no effect and ±100 for the full control effect; nearly all actives have a fitted effect of over 20% in size
Target sequence (P02791 2-175 limits assumed): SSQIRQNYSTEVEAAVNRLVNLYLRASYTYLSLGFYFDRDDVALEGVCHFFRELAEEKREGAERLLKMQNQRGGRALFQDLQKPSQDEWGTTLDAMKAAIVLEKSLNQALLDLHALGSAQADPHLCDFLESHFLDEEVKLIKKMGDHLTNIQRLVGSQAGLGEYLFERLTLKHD
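10 uM apoferritin + 50% sat. 1-AMA, PBS; cpd 10 min RT; Ex380/Em535 endpoint; normalized to free probe vs complex; 4-param Hill fit; propofol titration as pos. ctrl.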
mIDH1 inhibitor = qHTS for Inhibitors of mutant isocitrate dehydrogenase 1 (IDH1): qHTS; IDH1-R132H enzyme, NADPH consumption, diaphorase/resazurin fluorescence; AID 602179, 2012; actives 0.093% (n = 390,000); Potency, µM (series often up to 76.6 µM), for the others: at the top dose activity change, negative = inhibition, actives largely listed as inhibitors; note: potency is the fitted concentration of half-maximal effect; % is set by controls: 0 for no effect and ±100 for the full control effect; nearly all actives have a fitted effect of over 65% in size
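IDH1-R132H (0.5 ug/mL dispensed) in pH 7.5 Tris buffer was preincubated 30 min with compound, then given a substrate mix of 0.016 mM NADPH and 2 mM alpha-KG for 80 min at room temperature; remaining NADPH was read by diaphorase/resazurin fluorescence.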
The depositor's hits bear a star; ? = inconclusive; . = not tested or not shown; [ ] = remark or other dose. Unless noted, calls come from the whole dose curve; as a rule, active = well fitted inhibition curve with a large enough effect; inconclusive = small, poorly fitted or top-dose-only effect; inactive = no such curve, though single readings can be large or run the other way.

SMILES | ASM inhibitor | KCNH2 3.1 inh | KCNH2 WT inh | Apoferritin bind | mIDH1 inhibitor
Cc1ccc(NCCC(=O)c2cccs2)cc1Cl | -1.1% | -36.6 | -2.6 | -4.4% | 3.5%
CC(=O)OCC1C2CC[C@H]3C(OCc4ccc(F)cc4C(F)(F)F)OC[C@]4(C)[C@H]3C2=C(CN4C(=O)OC(C)(C)C)[C@H](C)C1COC(C)=O (some centres undefined) | . | . | . | 2.6% | .
O=C(Nc1ccccc1N1CCN(C(=O)c2ccc(Cl)cc2)CC1)c1ccc([N+](=O)[O-])o1 | -5.6% | -92.7* | -94.2* | -19.0% | -1.1%
Brc1ccc(CN2C3=NCCCN3c3ccccc32)cc1 | 0.3% | -75.4* | 15.6 | -10.2% | -0.8%
O=C(NC1CCCCC1)c1ccc(CSc2nc3cccnc3n2Cc2cccc(F)c2)cc1 | . | . | . | -19.4% | 13.2%
O=P(O)(O)OC1[C@H](O)[C@H](OP(=O)(O)O)C(OP(=O)(O)O)[C@H](OP(=O)(O)O)[C@H]1O (some centres undefined) | . | . | . | 2.7%[3.34 µM] | .
COc1cc(OC)c(NC(=O)c2cc(C(C)=O)n3ccccc23)cc1Cl | . | . | . | 2.7% | 6.6%
COCCn1c(-c2ccc(Br)cc2)csc1=Nc1cccnc1 | -2.8% | -79.5* | -8.1 | -16.5% | 14.3%
Cc1ccc(C)c(S(=O)(=O)N2CCCN(C)CC2)c1 | 3.4% | -90.1* | -3.2 | 4.9% | 0.0%
CCOC(=O)c1nn(-c2ccccc2)c(=O)cc1SC(C)CC (centres undefined) | 0.5% | 34.7 | 24.6 | -20.3% | 10.0%
COc1ccc(-c2nc(Cn3c(SCc4ccc(C)cc4)nc4ccncc43)c(C)o2)cc1OC | -27.3% | -122.2* | -46.4 | -8.2% | -0.3%
O=C(CN1CCN(c2ccc(F)cc2)CC1)NCc1ccc(F)cc1 | 3.2% | -7.6 | -5.7 | -2.0% | -0.5%
CCCOc1cccc(-c2nn(-c3ccccc3)cc2/C=C(\C#N)C(=O)NCCCn2ccnc2)c1 | -1.4% | 0.1 | -186.8* | -13.0% | 2.3%
CCOC(=O)c1c(C)c(C(=O)NCCc2ccc(OC)cc2)c(C)n1CC | . | . | . | -10.3% | -4.0%
NCCOB(c1ccccc1)c1ccccc1 | . | . | . | -0.2% | .
Cc1cc(C)n(-c2nc3cc(Cl)ccc3nc2N2CCN(c3cccc(C)c3C)CC2)n1 | . | . | . | 3.4% | 2.6%
CCOc1ccc(-n2c(=S)sc3c(=O)n(-c4ccc(F)cc4)c(SCC(=O)O)nc32)cc1 | 8.3% | -0.4 | -238.6* | -8.1% | -14.5%
Cc1ccc(Nc2nc(N)nc(CN3CCN(C(=O)c4ccco4)CC3)n2)cc1Cl | -1.0% | -93.8* | -9.6 | ? | -5.0%
COc1ccccc1C1SCCN1S(C)(=O)=O (centres undefined) | 1.2% | 7.1 | -3.6 | 11.2µM* | 1.6%
C/C=C/c1ccc(OCC(O)CNCC(c2ccc(OC)cc2)N(C)C)c(OC)c1 (centres undefined) | -1.5% | -73.4* | -6.9 | -1.7% | 9.7%
CCOC(=O)c1ccccc1NC(=O)CN(c1cc(C(F)(F)F)ccc1Cl)S(C)(=O)=O | . | . | . | -8.5% | -9.1%
CC12C=C(/C=C/c3ccc(Br)cc3)C(C)(C1)C(c1ccc(Br)cc1)CC2=O (centres undefined) | . | . | . | 6.6%[15.3 µM] | .
CCS(=O)(=O)c1nc(S(=O)(=O)c2ccc(C)cc2)c(NCc2ccccc2Cl)s1 | . | . | . | -7.0% | 1.1%
O=C(NCc1ccco1)c1cc(NS(=O)(=O)c2cccc([N+](=O)[O-])c2)ccc1O | -9.7% | -198.1* | -152.1* | -19.3% | -0.4%
N#CC1(NC(=O)COC(=O)c2ncc(Cl)c(Cl)c2Cl)CCCCC1 | 0.1% | -72.8* | -2.5 | . | -1.3%
SMILES | ASM inhibitor | KCNH2 3.1 inh | KCNH2 WT inh | Apoferritin bind | mIDH1 inhibitor
FC(F)(F)c1ccc(NC(=S)NC2CCCCC2)cc1 | -2.3% | -15.4 | -3.4 | -15.4% | 3.9%
CNC(=O)C(=O)NCCN1CCN(C(=O)c2ccc([N+](=O)[O-])cc2)CC1 | 4.0% | 8.0 | -6.3 | -1.2% | -3.7%
Cc1sc2nc(C3CCCCC3)nc(SCC(=O)N3CC(=O)Nc4ccccc43)c2c1C | -18.0% | 7.4 | 25.2 | -17.6% | 1.8%
CN1CCN(Cc2ccc(Sc3ccc(Cl)cc3)c([N+](=O)[O-])c2)CC1 | 3.2% | -89.6* | -95.9* | -13.0% | -5.2%
Cc1ccc(-n2ncc3c(N(C)Cc4ccccc4)ncnc32)cc1 | . | . | . | -2.3% | 16.9%
c1ccc(COc2ncnc3c2ncn3CCCNCC(c2ccccc2)c2ccccc2)cc1 | . | -72.4* | -18.2 | . | -4.5%
Cc1ccc(CSc2nnnn2C)cc1 | 9.9% | -98.0* | 2.2 | ? | 3.4%
Cc1cc(C)c2nc(N(CCCN(C)C)C(=O)c3ccc4c(c3)OCCO4)sc2c1 | -2.0% | -86.0* | -8.1 | . | 3.3%
Clc1ccc(N2CCN(Cc3c[nH]c4ncccc34)CC2)cc1 | -2.9% | -82.0* | . | . | -1.4%
Cc1ccc(S(=O)(=O)NCC(=O)OC2CCOC2=O)cc1 (centres undefined) | 3.8% | -94.9* | -125.8* | -6.9% | 3.1%
Cc1cc(OC(C)C)c2c(-c3ccccc3)cc(=O)oc2c1 | 0.2% | 0.7 | 0.1 | 17.8µM* | 3.9%
CN(C)c1ccc(/C=C/C(=O)c2cccc(Br)c2)cc1 | 7.2% | -115.4* | -149.4* | -13.7% | 2.2%
O=C(CCS(=O)(=O)c1cc(Br)cc2c1N(C(=O)C1CC1)CC2)Nc1ccc(F)cc1 | . | . | . | 0.9% | 0.0%
O=c1cc2c(nn1Cc1ccc(Cl)cc1)-c1ccccc1CC2 | -9.3% | -94.6* | -7.8 | ? | -2.4%
CCCNC(=O)OC[C@@H]1O[C@H](CCO/N=C(\C)CCN2CCCc3nc(C)c(C)cc32)C=C[C@@H]1Oc1ccc(OC)cc1 | . | . | . | -9.6%[15.3 µM] | .
O=C(NCc1ccco1)c1cccc(NS(=O)(=O)c2cccc(F)c2)c1 | . | 10.0 | -1.4 | -14.5% | 0.7%
c1cnc(N2CCN(c3ncc4c(n3)CCNC4)CC2)nc1 | . | . | . | -1.5% | 19.2%
C/C=C/C=C\C(=O)Nc1cccc(C2=NOC3(C2)C[C@H](C(N)=O)N(C(=O)/C=C/C)C3)c1 (some centres undefined) | -7.1% | -176.8* | -1.8 | -2.4% | -6.3%
N#CC1(NC(=O)COC(=O)c2nc(Cl)c(Cl)c(N)c2Cl)CCCCC1 | -0.2% | -23.0 | 10.4 | . | 1.7%
Cc1nnc(N2CCCC(C(=O)NCc3ccc(OC(C)C)cc3)C2)c2nn(-c3ccccc3)c(C)c12 (centres undefined) | 14.8% | -81.6* | -9.1 | ? | 0.0%
Cc1cccc(-c2ccc(NC(=O)C3CCN(CC4CC4)CC3)cc2)c1 | -2.7% | -38.5 | -6.6 | ? | 0.0%
FC(F)(F)c1cccc(NC(=S)NC2CCCC2)c1 | 0.4% | -106.5* | -0.6 | -8.3% | 2.9%
